Most compounds without a hit are left out; they make up all but 2% or so of the library.
Efa HMGR inh: E. faecalis class II HMG-CoA reductase inhibition; purified E. faecalis HMGR, NADPH absorbance 340 nm kinetic; inhibition, % at 10 µM; 190,000 compounds, 0.41% hits; AID 1066;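 active means inhibition above a set limit, the median over all tested compounds plus 3 SD, cut at about 9.5% in these data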;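 further: enzyme runs in reverse so mevalonate oxidation gives rising NADPH absorbance; 0% = complete reaction with DMSO and 100% = background rate lacking mevalonate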
PKD1 inh: PKD1 (human) kinase inhibition. PKD1 kinase fluorescence polarization assay. inhibition, % (no concentration beside the values). Q15139. 200,000 compounds, 0.056% hits; in the data active means inhibition above about 50%
Target sequence (Q15139 whole entry, looked up): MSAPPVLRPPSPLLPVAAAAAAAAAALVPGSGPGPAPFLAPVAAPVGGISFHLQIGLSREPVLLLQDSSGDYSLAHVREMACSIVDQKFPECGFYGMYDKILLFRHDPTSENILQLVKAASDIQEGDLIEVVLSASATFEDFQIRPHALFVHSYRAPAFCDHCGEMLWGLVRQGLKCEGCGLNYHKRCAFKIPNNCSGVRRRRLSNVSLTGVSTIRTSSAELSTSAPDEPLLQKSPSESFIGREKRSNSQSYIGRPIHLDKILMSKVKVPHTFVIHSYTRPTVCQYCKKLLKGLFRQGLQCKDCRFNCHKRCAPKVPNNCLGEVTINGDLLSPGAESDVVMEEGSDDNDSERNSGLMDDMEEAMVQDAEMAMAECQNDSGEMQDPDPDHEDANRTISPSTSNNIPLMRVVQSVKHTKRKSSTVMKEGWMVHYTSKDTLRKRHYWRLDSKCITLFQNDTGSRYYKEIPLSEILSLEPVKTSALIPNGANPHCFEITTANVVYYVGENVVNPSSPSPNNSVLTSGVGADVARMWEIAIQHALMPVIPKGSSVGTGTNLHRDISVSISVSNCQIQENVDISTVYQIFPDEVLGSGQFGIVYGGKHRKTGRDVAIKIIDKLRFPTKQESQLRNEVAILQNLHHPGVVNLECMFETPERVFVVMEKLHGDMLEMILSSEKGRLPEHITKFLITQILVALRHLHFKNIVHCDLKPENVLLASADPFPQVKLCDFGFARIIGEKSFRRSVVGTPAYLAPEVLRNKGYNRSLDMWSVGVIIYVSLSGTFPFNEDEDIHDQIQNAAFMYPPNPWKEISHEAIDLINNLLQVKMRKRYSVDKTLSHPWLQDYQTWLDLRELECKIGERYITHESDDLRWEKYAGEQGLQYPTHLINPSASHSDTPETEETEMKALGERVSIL
Wee1 degr inh: human Wee1 degradation inhibition, primary screen. P30291. HeLa Luc-Wee1K328M stability, luciferase luminescence; 100% = proteasome inhibitor MG132 effect. reporter increase, % at 5 µM. 220,000 compounds, 1.2% hits. AID 1321;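 active means activation above the mean of all tested compounds plus 3 SD, set per screening run, cut at about 8.8% in these data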;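 further: cells exposed to compound for 20 h before luminescence read; 0% = DMSO alone and 100% = MG132 at 30 µM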
Hsp70 act: Hsp70 transcriptional activation, primary screen; HeLa Hsp70 promoter luciferase reporter, luminescence; scaled: vehicle 0, proteasome-inhibitor control 100%; activation, % at 10 µM; 200,000 compounds, 0.04% hits;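 active means activation above the mean across all tested compounds plus 3 SD, cutoff set per campaign, cut at about 5.5% in these data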;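 further: 100% = MG132 at 30 µM as the positive control and 0% = DMSO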
Arbovirus anti: blocks arbovirus infection; arbovirus infection cell-based antiviral screen; inhibition, % at 10 µM; 200,000 compounds, 0.37% hits; in the data active means inhibition above about 30%
* marks the source's active call; other numbers are inactive results.

CCOc1ccc2nc(NC(=O)C3=NN(c4ccccc4)C(=O)CC3)sc2c1 was read as Efa HMGR inh 0, PKD1 inh 2, Wee1 degr inh -2, Hsp70 act 0 and Arbovirus anti 52*.
Screening CCOC(=O)c1[nH]c(C)c(C(=O)NCc2ccc(C)cc2)c1C returned Efa HMGR inh -6, PKD1 inh 0, Wee1 degr inh -3, Hsp70 act 0 and Arbovirus anti -2.
O=C(c1cccc(C(F)(F)F)c1)C1CCCN(C(=O)CCCn2cncn2)C1 (configuration not stated) was read as Efa HMGR inh -4, PKD1 inh -1, Wee1 degr inh -2, Hsp70 act 0 and Arbovirus anti 2.
CCN(CC)c1ccc(/C=N/NC(=O)c2ccccn2)cc1 was read as Wee1 degr inh 9.5*.
Screening COc1cc(C(=O)NCCOc2ccc(F)cc2)c(Br)c(OC)c1OC returned Efa HMGR inh -5, PKD1 inh 4, Wee1 degr inh -1, Hsp70 act 0 and Arbovirus anti 0.
`CNS(=O)(=O)c1cccc(C(=O)Nc2cccc(Cl)c2)c1` gave Efa HMGR inh -7, PKD1 inh 2, Wee1 degr inh 0, Hsp70 act 0 and Arbovirus anti 1.
`COC(=O)c1cc(NC(=O)c2cc(-c3ccc(C(F)(F)F)cc3)oc2C(F)(F)F)ccc1N1CCOCC1` gave Wee1 degr inh 0.
Screening O=C(NCc1ccccn1)C(=O)N/N=C/c1ccc2c(c1)OCO2 returned Efa HMGR inh -1, PKD1 inh 6, Wee1 degr inh 1, Hsp70 act 0 and Arbovirus anti 8.
CCOC(=O)c1ccc(NC(=S)Nc2ccc3[nH]c(=O)[nH]c3c2)cc1 was read as Wee1 degr inh 2.
For O=C(COc1ccc(NS(=O)(=O)c2ccc(F)cc2)cc1)N1CCOCC1 the results were Efa HMGR inh 0, PKD1 inh -2, Wee1 degr inh -1, Hsp70 act 0 and Arbovirus anti -2.
c1ccc2c(c1)CC/C2=N/Nc1nc2ccccc2[nH]1 was read as Efa HMGR inh -4, PKD1 inh -3, Wee1 degr inh 5, Hsp70 act 1 and Arbovirus anti 28.
Cc1ccc(NC(=O)CC2S/C(=N/N=C/c3c[nH]c4ccccc34)NC2=O)cc1 (configuration not stated) was read as Efa HMGR inh -4, PKD1 inh 0, Wee1 degr inh 9.7*, Hsp70 act 0 and Arbovirus anti -15.
C=CCN(c1ccc(C(=O)Nc2ccc(C)c(C)c2)cc1)S(C)(=O)=O was read as Efa HMGR inh 0, PKD1 inh -4, Wee1 degr inh 0, Hsp70 act 0 and Arbovirus anti -6.
O=C(NCc1n[nH]c(=S)n1-c1cccc(Cl)c1)c1ccc(S(=O)(=O)N2CCCC2)cc1 was read as Efa HMGR inh -5, PKD1 inh 1, Wee1 degr inh 11*, Hsp70 act 0 and Arbovirus anti 1.
Screening NC(=O)c1ccc(-n2nnnc2SCc2ccccc2)cc1 returned Efa HMGR inh -6, PKD1 inh 2, Wee1 degr inh 9, Hsp70 act 0 and Arbovirus anti 1.
For Cc1nnc(SCC(=O)NCc2ccc3c(c2)OCO3)s1 the results were Efa HMGR inh 2, PKD1 inh -5, Wee1 degr inh 9.5*, Hsp70 act 0 and Arbovirus anti -3.
`CCOc1ccc(-n2nc(C(=O)NCCOC)c3ccccc3c2=O)cc1` gave Efa HMGR inh -4, PKD1 inh -13, Wee1 degr inh 0, Hsp70 act 0 and Arbovirus anti 2.
`Oc1ccccc1N1CCN(c2nnnn2-c2ccccc2)CC1` gave Wee1 degr inh -4.
For CC(C)CNC(=O)NC(=O)COc1ncnc2sccc12 the results were Efa HMGR inh -3, PKD1 inh -4, Wee1 degr inh 9.4*, Hsp70 act 0 and Arbovirus anti 0.
`CC(C)NC(=S)NCc1cccnc1` gave Efa HMGR inh 2, PKD1 inh 5, Wee1 degr inh -2, Hsp70 act 0 and Arbovirus anti 1.
CC(C)CCNC(=O)NC(=O)COc1ncnc2sccc12 was read as Efa HMGR inh -3, PKD1 inh -3, Wee1 degr inh 3, Hsp70 act 0 and Arbovirus anti -3.
For Cn1c(-c2c(N)n(-c3ccccc3)c3nc4ccccc4nc23)nc2ccccc21 the results were Efa HMGR inh -5, PKD1 inh -4, Wee1 degr inh 6, Hsp70 act 0 and Arbovirus anti 64*.
Screening O=S(=O)(c1ccccc1S(=O)(=O)N1CCCCC1)N1CCCCC1 returned Efa HMGR inh -3, PKD1 inh -11, Wee1 degr inh 9.1*, Hsp70 act 0 and Arbovirus anti 4.
Screening Fc1ccccc1N1CCN(c2ncnc3[nH]ncc23)CC1 returned Efa HMGR inh 1, PKD1 inh -8, Wee1 degr inh 2, Hsp70 act 0 and Arbovirus anti 43*.
For CC(=O)Nc1ccc(-c2csc(NC(=O)c3ccc(C)o3)n2)cc1 the results were Efa HMGR inh 3, PKD1 inh 1, Wee1 degr inh 6, Hsp70 act 0 and Arbovirus anti 39*.
For O=c1[nH]c(O)c(C=Nc2ccc(Cl)cc2Cl)c(=O)[nH]1 the results were Wee1 degr inh -1.
For Cc1noc(C)c1S(=O)(=O)N1CCC(C(=O)NCCCN2CC(C)CC(C)C2)CC1 (configuration not stated) the results were Efa HMGR inh -5, PKD1 inh 0, Wee1 degr inh -2, Hsp70 act 0 and Arbovirus anti 1.
COCCCn1c(CCC(=O)O)ccc1-c1cccs1 was read as Efa HMGR inh 5, PKD1 inh -10, Wee1 degr inh 3, Hsp70 act 0 and Arbovirus anti -7.
Screening COC(=O)c1ccccc1N/C=C/C(=O)c1ccc(Br)cc1 returned Efa HMGR inh -5, PKD1 inh -2, Wee1 degr inh 7, Hsp70 act 0 and Arbovirus anti 63*.
Screening O=C(COC(=O)c1ccc(N2CCOCC2)c([N+](=O)[O-])c1)Nc1ccc2c(c1)OCO2 returned Efa HMGR inh -3, PKD1 inh -4, Wee1 degr inh -2, Hsp70 act 0 and Arbovirus anti 1.
For NC(=O)COC(=O)c1ccc(-c2ccc(O)cc2)cc1 the results were Wee1 degr inh 9.8*.
Screening Cc1nn(-c2ccccc2)c(C)c1/C=N/NC(=O)c1cnccn1 returned Wee1 degr inh 1.
For COc1ccc2[nH]c(=O)c(CN(Cc3cccnc3)Cc3nnnn3CC3CCCO3)cc2c1 (configuration not stated) the results were Wee1 degr inh -4.

Screening results from PubChem.
